High-throughput results from PubChem BioAssay.
A selection: hits, their analogues and other compounds. The true share with any hit is near 4.7%.
tim10-1 inh – inhibits growth of tim10-1 mutant yeast; S. cerevisiae tim10-1 ts strain growth, BacTiter-Glo, 24 h; AID 463190; 2.2% of 330,000 active; inhibition, % at 20 µM;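 active means inhibition of at least 40%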;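 further: mutant grown at 25 °C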
TIM10 inh – growth inhibitors of TIM10 yeast strain. inhibition, % at 10 µM. 1.4% of 330,000 active. S. cerevisiae TIM10 strain growth, BacTiter-Glo luminescence, 24 h;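 active means inhibition of 40% or more at the single tested concentration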;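 further: wild-type TIM10 isogenic control strain grown at permissive 25 °C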
PfHsp90 yeast 2 – growth inhibition of yeast expressing Plasmodium Hsp90; S. cerevisiae expressing PfHsp90, BacTiter-Glo ATP, 48 h; yeast lacking PDR1 and PDR3 efflux regulators; inhibition, % at 9.4 µM; 0.32% of 310,000 active; AID 504621;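 active means every replicate shows inhibition above about 80%, whatever the replicate mean, limit read from the data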
SKKanGAS inh – SKKanGAS growth inhibition | S. pyogenes SKKanGAS, kanamycin growth, BacTiter-Glo, 6 h | inhibition, % at 7.5 µM | 1.3% of 300,000 active | AID 1662;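 active means mean replicate score, as percent of positive control median, at least 50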;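 further: strain carries kanamycin resistance gene driven by streptokinase promoter and grows in 40 µg/ml kanamycin; loss of luminescence reflects streptokinase promoter inhibition or plain growth inhibition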
ATG4B inh – ATG4B (human) cysteine protease inhibition. Q9Y4P1. ATG4B cleavage of LC3-PLA2, NBD-HPC fluorescence, 1 h. inhibition, % at 8.33 µM. 0.51% of 340,000 active; in the data active means inhibition above about 40%
Target sequence (Q9Y4P1 whole entry, looked up): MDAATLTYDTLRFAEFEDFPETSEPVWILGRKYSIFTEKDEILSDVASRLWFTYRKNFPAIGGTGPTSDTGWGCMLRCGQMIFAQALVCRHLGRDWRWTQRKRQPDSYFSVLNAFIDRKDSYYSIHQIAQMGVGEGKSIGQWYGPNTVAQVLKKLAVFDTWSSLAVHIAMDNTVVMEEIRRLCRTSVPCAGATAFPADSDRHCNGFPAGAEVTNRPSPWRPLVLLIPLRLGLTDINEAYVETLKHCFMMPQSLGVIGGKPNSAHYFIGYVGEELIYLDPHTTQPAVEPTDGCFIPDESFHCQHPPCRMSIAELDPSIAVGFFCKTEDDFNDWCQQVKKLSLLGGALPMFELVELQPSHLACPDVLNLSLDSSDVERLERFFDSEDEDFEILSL
tim23-1 inh – tim23-1 yeast growth inhibition. 1.3% of 330,000 active. S. cerevisiae tim23-1 growth, BacTiter-Glo luminescence, 24 h. inhibition, % at 20 µM;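 active means growth inhibition of the mutant yeast at or above 50%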;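 further: temperature-sensitive mutant grown at 25 °C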
ATG4B conf – confirmation of human ATG4B inhibitors | shares compounds with ATG4B inh | ATG4B protease fluorescent substrate cleavage assay | inhibition, % at 8.33 µM | 92% of 320 active; in the data active means inhibition above about 39%
PLA2 counter – PLA2 (human) inhibition in ATG4B counter-screen. shares compounds with ATG4B inh. purified PLA2, NBD-C6-HPC fluorescence, 45 min. inhibition, % at 8.33 µM. 66% of 1,600 active. AID 588402; in the data active means inhibition above about 50%
Target sequence (P04054 whole entry, looked up): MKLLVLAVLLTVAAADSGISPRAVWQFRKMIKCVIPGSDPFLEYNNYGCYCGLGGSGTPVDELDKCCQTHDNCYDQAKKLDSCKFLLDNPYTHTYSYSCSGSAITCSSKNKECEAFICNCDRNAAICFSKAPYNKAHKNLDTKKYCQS
Hits are given with their value; – = inactive; · = not tested or not shown.

SMILES	tim10-1 inh	TIM10 inh	PfHsp90 yeast 2	SKKanGAS inh	ATG4B inh	tim23-1 inh	PLA2 counter	others
O=C(NCc1ccccc1Cl)c1ccccc1Oc1ccccc1	–	–	–	–	52.7	–	–
CCCCN(CC)CCCNC(=O)c1cc2cc3ccc(C)cc3nc2o1	–	–	–	–	–	–	·
CCN(CC)CCOc1ccc(/C(=C(/Cl)c2ccccc2)c2ccccc2)cc1	–	–	–	–	–	–	·
COC(=O)CS(=O)(=O)c1cc([N+](=O)[O-])ccc1NC(=O)OC	–	–	–	–	–	–	·
CCCCCc1nnc(NC(=O)c2ccc3nc[nH]c3c2)s1	–	–	–	·	–	–	·
O=C(c1cccs1)N(Cc1ccco1)c1nc(-c2ccc(F)cc2)cs1	–	–	–	–	42	–	56
CCCc1[nH][nH]c(=O)c1C(c1ccccc1)C(C#N)C#N (stereo unspecified)	–	–	·	–	–	–	·
Cc1c(NC(=O)c2ccccc2NC(=O)COc2ccccc2)cccc1C(=O)O	–	–	–	–	40.1	–	–
Cc1ccccc1NC(=S)N(CCc1c(C)[nH]c2ccc(F)cc12)Cc1cccnc1	–	–	–	–	–	–	·
CC(C)c1ccc(NC2CCCN(C(=O)c3cc(C(C)C)nc(N)n3)C2)cc1 (stereo unspecified)	–	–	–	–	75.2	–	76.7
CCOc1c(Br)cc(C(N)=O)cc1OCc1ccccc1	–	–	–	–	79	–	80
COc1cc(C(N)=O)cc(Br)c1OCc1ccccc1	–	–	–	–	70	–	71
O=C(CNCC1CCCCC1)Nc1ccccc1N1CCCCC1	–	–	·	–	41	–	–	ATG4B conf=65
Cn1c(C(=O)N2CCc3ccccc3C2)cc2oc3ccccc3c21	–	–	–	–	59.3	–	63.8
O=C(CNC1CCCCCC1)Nc1ccccc1N1CCCCC1	–	–	–	–	46	–	53
O=C(CCC(=O)OCc1ccc(C(=O)Oc2ccccc2)cc1)Nc1cccc2ccccc12	–	–	–	–	–	–	·
CC(C)(O)c1ccccc1CC[C@@H](SCC1(CC(=O)O)CC1)c1cccc(/C=C/c2ccc3ccc(Cl)cc3n2)c1	–	–	–	105	92	–	92
CC(C)c1ccc(NC2CCCN(C(=O)c3ccc(N4CCOCC4)cc3)C2)cc1 (stereo unspecified)	–	–	–	–	77.0	–	81.7
COc1ccc(C2Nc3cccc4cccc(c34)N2)cc1	–	–	–	–	–	–	·
Cc1ccc(NC(=O)CCC(=O)N/N=C/c2cc([N+](=O)[O-])ccc2O)cc1	–	–	–	–	–	–	·
COc1ccc(C(CNC(=O)c2ccc(NS(=O)(=O)c3ccc(F)c(C)c3)cc2)N2CCOCC2)cc1 (stereo unspecified)	–	–	–	–	–	–	·
Cn1nc(C(=O)NNC(=O)c2cccc(Cl)c2)c2ccccc2c1=O	–	–	–	·	–	–	·
C#CCOCCOCCOCCNc1nc(N2CCN(C(=O)CCCCCCCCCCNC(=O)[C@H](CCCCN)n3cc(C[C@@H](C)CC)nn3)CC2)nc(N2CCN(C(=O)CCCCCCCCCCNC(=O)[C@H](CCCN=C(N)N)n3cc(C[C@@H](C)CC)nn3)CC2)n1	–	–	–	·	88.1	–	81.1
O=C1c2ccccc2/C(=C\C#Cc2ccccn2)N1c1ccccc1	–	–	–	·	–	–	·
O=C(/C=C/C(Cl)(Cl)Cl)Nc1ccc(Cl)cc1	·	·	–	·	–	·	·
SMILES	tim10-1 inh	TIM10 inh	PfHsp90 yeast 2	SKKanGAS inh	ATG4B inh	tim23-1 inh	PLA2 counter	others
c1ccc(CN2CCN(C(c3ccccc3)c3ccccc3)CC2)cc1	–	–	–	–	–	–	·
CC(C)c1ccc(NC2CCCN(C(=O)c3ccoc3)C2)cc1 (stereo unspecified)	–	–	–	–	56.2	–	59.7
N#C/C(=C/c1ccc(N2CCOCC2)o1)c1ccc(Br)cc1	–	–	–	–	–	–	·
C/C(=N\Nc1ccc([N+](=O)[O-])cc1)c1ccc2c(c1)OCO2	–	–	–	–	–	–	·
S=C(NCc1ccccc1)Nc1ccc(Oc2ccccc2)cc1	–	–	–	–	57	–	67
Cc1ccc(-c2nnc(NC(=O)CCS(=O)(=O)c3ccccc3)o2)c(C)c1	–	–	–	–	–	–	·
CC(C)c1ccc(NC2CCCN(C(=O)CC3CCCC3)C2)cc1 (stereo unspecified)	–	–	–	–	86.6	–	88.6
O=[N+]([O-])c1cccc(S(=O)(=O)Nc2nc3ccccc3nc2Nc2cccc(S(=O)(=O)N3CCCCC3)c2)c1	·	·	–	–	46.0	·	–
CCNC(=S)N1CCN(c2ccccc2OCC)CC1	–	–	–	–	–	–	·
Cc1cc([N+](=O)[O-])nn1CCCC(=O)Nc1cc(Oc2ccccc2)cc([N+](=O)[O-])c1	–	–	–	–	55	–	58
O=C(O)/C=C/c1ccccc1Oc1ccc(Cl)cc1Cl	–	–	–	–	41	–	–	ATG4B conf=68
S=C(NCc1ccc(Cl)cc1)NCc1ccccn1	–	–	–	–	–	–	·
CC(=O)OC[C@]12CC[C@H]3[C@@](C)(CC[C@H]4C(C)(C)CCC[C@]34C)[C@@H]1C[C@H](C1=CC(=O)O[C@H]1OC(C)=O)O2	–	–	·	·	·	–	·
Cc1sc(NC(=O)c2c(F)cccc2F)nc1-c1ccccc1	–	–	–	–	53.4	–	66.8
COc1cc(C(=O)N[C@H](C(=O)OCC(=O)NC2CCCCCC2)C(C)C)cc(OC)c1OC	–	–	–	·	–	–	·
O=C(Nc1ccccc1N1CCCC1)c1cccc(-c2cc3ccccc3oc2=O)c1	–	–	–	–	57.5	–	66.7
S=C(NCc1cccc(Cl)c1)NC1CCCCC1	–	–	–	–	59.2	–	64.0
O=C(COC(=O)c1ccccc1Nc1ccccc1)NCc1ccccc1Cl	–	–	–	–	48.7	–	–
COc1cnc(SCc2c(Cl)cccc2Cl)nc1Cl	–	–	–	–	50.2	–	–	ATG4B conf=59.4
COc1cc2c(cc1NC(=O)CN1CCN(S(=O)(=O)c3ccc(C)cc3)CC1)oc1ccccc12	–	–	–	–	–	–	·
COc1ccc(C(=O)NCCn2ccc3ccccc32)cc1	–	–	–	–	–	–	·
CCc1nc(N2CCC(C)CC2)c2oc3ccccc3c2n1	–	–	–	–	56.9	–	67.8
Cc1ccc(S(=O)(=O)N2CCN(C(=O)CCC(=O)NCc3cccc(C(F)(F)F)c3)CC2)cc1	–	–	·	–	70.8	–	77.6
